Measured values as given in PubChem BioAssay AID463082 (The Scripps Research Institute Molecular Screening Center, 2010).
About 4,900 (1.5%) of roughly 330,000 compounds were called active. This is one part of a sample in which actives are shown more often than they occur.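 Rule for the calls: active = inhibition above the mean inhibition across the screen plus 3 SD (cut at about 25% in these data); inactive = the rest.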

Target: Platelet-activating factor acetylhydrolase (Homo sapiens) (UniProt Q13093)
Sequence (Q13093 whole entry, looked up): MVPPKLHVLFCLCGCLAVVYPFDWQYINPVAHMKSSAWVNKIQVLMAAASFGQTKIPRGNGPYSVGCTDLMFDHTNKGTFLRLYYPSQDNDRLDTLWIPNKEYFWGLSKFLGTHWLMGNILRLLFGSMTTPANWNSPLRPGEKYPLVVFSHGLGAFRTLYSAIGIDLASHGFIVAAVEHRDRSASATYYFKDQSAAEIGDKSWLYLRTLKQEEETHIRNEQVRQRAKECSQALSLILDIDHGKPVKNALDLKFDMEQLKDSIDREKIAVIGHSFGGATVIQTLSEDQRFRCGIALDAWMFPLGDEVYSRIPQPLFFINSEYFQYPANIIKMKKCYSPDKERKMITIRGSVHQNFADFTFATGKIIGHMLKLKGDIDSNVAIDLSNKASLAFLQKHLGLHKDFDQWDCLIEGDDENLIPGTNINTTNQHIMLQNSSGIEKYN
Experiment: inhibition of plasma PAF acetylhydrolase – biochemical, fluorescence polarization, human, primary screen (AID 463082);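 note: inhibitors block binding of the rhodamine activity-based probe so polarization drops; 0% = enzyme with DMSO and 100% = wells lacking pPAFAH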
Conditions: recombinant pPAFAH, FP-rhodamine probe fluorescence polarization; at 3.39 µM; hits give high values

inhibition, inactive:
Cc1ccc(C(=O)NC23CC4CC(CC(C4)C2)C3)c(Cl)c1 5.48%
NC(=O)NC(=O)CSc1nc2cc([N+](=O)[O-])ccc2n1-c1cccc(C(F)(F)F)c1 18.1%
C=C1c2cccc(OC)c2O[C@H](C(=O)OCC)[C@@H]1CCCCCC 9.96%
COc1ccc(-c2csc(Cc3nc(O)cs3)n2)cc1 13%
CCCn1c(SCC(=O)c2ccc3c(c2)OCCO3)nnc1C(C)C 3.84%
Cc1ccc(S(=O)(=O)NC2CCCCCC2)cc1 9.54%
CCN(CC)S(=O)(=O)c1ccc2[nH]cc(C(=O)NCCc3ccccc3)c(=O)c2c1 -0.23%
Cc1ccc2c(c1)nnc1nnc(SCC(=O)O)n12 2.74%
O=C(NCCCO)/C(=C\C=C\c1ccccc1)NC(=O)c1ccccc1Cl 5.51%
Cc1cc(=O)oc2c1ccc1ccccc12 1.01%
O=C(N/N=C\c1cc(Br)c(Br)o1)C1COc2ccccc2O1 (stereo not given) -1.47%
CCN(c1ccccc1)S(=O)(=O)c1cccc(C(=O)NCc2ccccc2CN2CCOCC2)c1 3.38%
COC(=O)c1c(C)oc(C)c1S(=O)(=O)NCc1ccc(Cl)cc1 -8.68%
Cn1c(NC(=O)c2ccco2)c(-c2ccccc2Cl)c(=O)c2ccccc21 1.1%
O=C(c1ccco1)N(Cc1nc2ccccc2c(=O)[nH]1)C1CCCC1 2.71%
Cc1cccc(NS(=O)(=O)c2ccc(C)c(C(N)=O)c2)c1 9.98%
CCOC(=O)c1c(-c2ccccc2)oc2ccc(OCC(=O)NN)cc12 3.22%
Cc1cccc(C)c1NC(=O)CCS(=O)(=O)c1cccc2nsnc12 -6.43%
COc1ccc2sc(-c3ccc(N(C)C)cc3)c(C#CCO)c2c1 17.2%
CCc1cccc2c(=O)c(C(=O)NCCCOC)c[nH]c12 3.69%
Cc1cccc(C(=O)Nc2ccc(C(=O)/C=C/c3cccs3)cc2)c1 -9.49%
CCC(=O)Nc1nnc(S(=O)(=O)N(CC(C)C)c2ccccc2)s1 3.99%
CCCCNC(=O)C1CCC(=O)N1CCc1ccccc1 (stereo not given) 3.82%
N#CC(Cc1cc2ccccc2n1S(=O)(=O)c1ccccc1)OCc1ccccc1 (stereo not given) 3.57%
Cn1c(SCC(=O)Nc2ccc(N3CCOCC3)cc2)nnc1C(F)(F)F -4.91%
CC(=O)c1c(C)[nH]c(C(=O)COC(=O)c2cccc(S(=O)(=O)N(C)c3ccccc3)c2)c1C -1.03%
COc1ccc(/C=N/NC(=O)c2ccc3c(c2)OCCO3)c(OC)c1 11.5%
Cn1ncc(N2CCN(S(=O)(=O)c3ccc(Br)cc3)CC2)c(Cl)c1=O -5.38%
Cc1cc(S(=O)(=O)Nc2ccc(C(=O)NCC(c3ccco3)N3CCCC3)cc2)ccc1F (stereo not given) -0.43%
COc1ccccc1OCc1nnc(SCC(N)=O)n1-c1ccccc1 -7.86%
C=CCn1c(N)cc(=O)nc1SCC(=O)Nc1cccc2ccccc12 0.51%
COc1ccc(C(=O)Nc2cc(C)c(NC(=O)c3ccccc3OC)cn2)cc1 2.94%
O=C(NCc1cccnc1)c1cn(-c2ccccc2)nc1-c1cccs1 -4.38%
CCCCNC(=O)CCn1c(=O)c2ccccc2n(Cc2cc(C)ccc2C)c1=O 1.95%
CCc1ccc(N2CC(O)=C(c3nc4ccccc4c(=O)[nH]3)C2=N)cc1 -1.78%
CCOC(=O)CNC(=O)/C(=C\c1ccc(F)cc1)NC(=O)c1ccccc1 -2.32%
CC(C)c1nc(CNC(=O)CC2C(=O)NCCN2Cc2cccc(F)c2F)cs1 (stereo not given) 3.46%
CCc1nnc(SCc2cccc(F)c2)nc1CC 7.48%
Cc1ccc(S(=O)(=O)NCc2cn3ccsc3n2)c(C)c1 3.63%
Cc1nn(C(C)C(=O)N2CCOCC2)c(=O)c2nn(-c3ccccc3)c(C)c12 (stereo not given) -0.47%
Cc1ccc(-c2nc(SCC(=O)Nc3ccccc3OC(F)F)c3c(C)c(C(=O)O)sc3n2)cc1 1.04%
O=C(NCCCN1CCCC1=O)c1cccc(S(=O)(=O)NCc2ccccc2)c1 5.61%
Cn1cccc1/C=N/NC(=O)c1ccc(OC(F)(F)C(F)F)cc1 6.18%
Cc1cc(C)cc(NS(=O)(=O)c2ccc(F)cc2)c1 5.58%
CC(=O)N1CCN(C(=O)c2cc(-c3ccc(Cl)s3)nc3ccccc23)CC1 3.56%
CCCCn1c(N)c(N(CC)C(=O)c2ccccc2C(F)(F)F)c(=O)[nH]c1=O -0.54%
CCc1ccc(NC(=O)CN2C(=O)CSC2=O)cc1 -3.77%
O=C(NCCc1ccccn1)c1cc(C(=O)C2CCCCC2)c[nH]1 4.41%
CCn1c(Cc2cccs2)nnc1SCC(=O)c1ccc(C)cc1 9.49%
O=C(COC(=O)c1ccc(F)cc1)Nc1ccc2c(c1)OCO2 9.5%
CN(CC(=O)NC1CCCC1)S(=O)(=O)c1cnc[nH]1 5.78%
O=C(COc1coc(CN2CCN(c3ccccc3)CC2)cc1=O)N1CCc2ccccc21 -5.69%
N#Cc1ccccc1S(=O)(=O)N1CCN(C(=O)c2cc(-c3ccccc3)nn2-c2ccccc2)CC1 0.65%
O=C(NCCN1CCOC1=O)C1CCC(=O)N(CCc2ccc(Cl)cc2)C1 (stereo not given) 6.31%
CCN1CCN(C(=O)C2CCN(S(=O)(=O)c3cc(Cl)ccc3Cl)CC2)CC1 3.87%
CCOC(=O)c1sc(NC(=O)C2CSC3(C)CCC(=O)N23)nc1C (stereo not given) 0.96%
CCN1CCN(C(=O)CCN2C(=O)c3ccccc3C2=O)CC1 -1.23%
COc1ccc(CN2CC(C(=O)NCCN3CCN(c4ccccc4F)CC3)CC2=O)cc1 (stereo not given) -3.16%
COc1ccc(N2CCN(C3CC(=O)N(c4ccc5c(c4)OCCO5)C3=O)CC2)cc1 (stereo not given) -4.08%
Cc1cc(C)n(C(=O)c2ccc(C)c(S(=O)(=O)N3CCOCC3)c2)n1 2.24%
CCN(CC)S(=O)(=O)c1cc([N+](=O)[O-])ccc1NNC(=O)Nc1ccccc1 12%
Cc1ccc2cc(/C=N/NC(=O)[C@@H]3CCCN3)c(Cl)nc2c1 3.82%
Cc1ccccc1C(=O)Nc1cccc(-c2nnc(SCC(=O)O)n2C)c1 -1.6%
CC(C)C[C@H](NC(=O)N1CCn2c1nc1ccccc12)C(=O)NC1CC1 1.86%
COc1cc(C2C(C#N)=C(N)Oc3n[nH]c(-c4ccccn4)c32)cc(OC)c1OC (stereo not given) 2.74%
Cc1ccc(NC(=O)CSc2nc(CSc3ccc(C)cc3)cc(=O)[nH]2)cc1 17.3%
C[C@H](NC(=O)c1ccccc1Cl)C(=O)OCCOc1cccc(Cl)c1 0.09%
COc1ccccc1N1CC(C(=O)NCCN2C(=O)S/C(=C\c3cccnc3)C2=O)CC1=O (stereo not given) 4.51%
CC1CC1C(=O)OCC(=O)Nc1cccc(F)c1 (stereo not given) 13.3%
COc1cc(/C=N/NC(=O)c2cc(C)n(-c3ccc(F)cc3)c2C)cc(OC)c1O 9.67%

inhibition, active:
COc1ccccc1-n1c(-c2cc(-c3ccco3)[nH]n2)n[nH]c1=S 28.5%
O=[N+]([O-])C(=c1ccc2c(c1)N1C3=C(CCCC3)CC3CCCCC31N=2)[N+](=O)[O-] (stereo not given) 33.6%
Cc1cccc(CCNS(=O)(=O)c2ccc(S(=O)(=O)NC3CCCC3)cc2)c1 27.3%
O=C(OCC1O[C@@H](OC(=O)c2cc(O)c(O)c(O)c2)[C@@H](OC(=O)c2cc(O)c(O)c(O)c2)[C@@H](OC(=O)c2cc(O)c(O)c(O)c2)[C@@H]1OC(=O)c1cc(O)c(O)c(O)c1)c1cc(O)c(O)c(O)c1 (stereo not given in full) 73%
CCN1CC=C2C(C#N)=C(N)C(C#N)(C#N)[C@H](c3ccoc3)[C@H]2C1 25.2%
COc1cccc(CNC(=O)CCC2CCCN(C(=O)c3ccc(F)c(Cl)c3)C2)c1 (stereo not given) 42.8%
COc1ccc(C2C(C#N)=C(N)Oc3cc(N)ccc32)cc1OC (stereo not given) 26%
CN(C(=O)COC(=O)c1cc(-c2ccco2)nc2ccccc12)C1CCS(=O)(=O)C1 (stereo not given) 30.1%
O=C(CCCN1C(=O)/C(=C\c2ccco2)SC1=S)Nc1cccc2ccccc12 27.9%
CC(=O)N1CCN(C(=O)c2cc(-c3ccc(C)o3)nc3ccccc23)CC1 41%
CCc1ccc(CN(C)C(=O)CCc2nnc(-c3ccc(-c4ccccc4)cc3)o2)nc1 61.6%
Nc1ccc2nc3c(=O)[nH]c(=S)[nH]c3nc2c1 47.8%
CN(C)S(=O)(=O)c1ccc(N2CCCC2)c(C(=O)NCc2ccccc2)c1 27.1%
COc1ccc(N2CC(C(=O)NCCN3C(=O)S/C(=C\c4cccnc4)C3=O)CC2=O)c(OC)c1 (stereo not given) 65.4%
OC(CNCC1CCCO1)Cn1c2ccc(Br)cc2c2cc(Br)ccc21 (stereo not given) 60%
O=c1nc2s/c(=C\c3ccco3)c(=O)n2nc1Cc1ccccc1 25.7%
Cc1ccc(N=C2NC(=O)/C(=C/C=C/c3ccco3)S2)cc1C 57.3%
CC(Nc1nc(C(F)(F)F)nc2ccccc12)c1cccs1 (stereo not given) 28.4%
N#C/C(=C\c1ccc(O)c(O)c1)C(=O)NCc1ccccc1 28.2%
COc1ccccc1C(CNC(=O)c1cccc(S(=O)(=O)Nc2ccc(F)cc2)c1)N(C)C (stereo not given) 28.3%
